Experimental findings from PubChem BioAssay (Tox21) are described below.

Structures are written as SMILES. Unmarked numbers belong to inactive results. Results filed as inconclusive are left out. The source made the active and inactive calls. Unless noted, the call rests on the fitted dose curve; in most records, active means well fitted curve in the direction sought with a large enough effect in the repeat runs; inconclusive means weak or mixed curves; inactive means no such curve, though single readings can be large; an effect the other way counts as inactive or inconclusive.

Experiment [1] can be described thus: A CellTox Green Cytotoxicity Assay to monitor cytotoxicity in HepG2 cells - 40 hour (AID 1224879). Further: nearly all actives have a fitted effect of over 40% in size. Further: potency means the concentration at half of the fitted maximal effect. Put shortly: (§1)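 Real-time cytotoxicity: fluorescence of a cell-impermeant cyanine dye binding DNA of dead HepG2 cells, measured repeatedly (0–40 h) during compound exposure at 37 C. Cells seeded 600/well with reagent, dosed after 5 h.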
Experiment [2] in a line: qHTS RealTime-Glo MT Cell Viability Assay in HEK293 cells - 0 hour (AID 1224880). Further: top concentration of the series differs between compounds; nearly all actives have a fitted effect of over 45% in size. Put shortly:
(§2)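 Luminescence, which tracks viable cell number through reduction of the prosubstrate to a NanoLuc substrate, was read over continuous 37 C culture. Cells (600/well) were premixed with reagent and rested 5 h before 23 nL of compound in DMSO was pinned.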
In general terms: qHTS replaces the single test concentration by a dilution series.

Experiment [3] in a line: A CellTox Green Cytotoxicity Assay to monitor cytotoxicity in HEK293 cells - 32 hour (AID 1224881). Further: nearly all actives have a fitted effect of over 40% in size. Put shortly:
(§3)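 Fluorescence from a DNA-binding dye excluded by viable cells was measured repeatedly in the same HEK293 wells (600 cells/well) during continuous compound exposure at 37 C. Each assay gives one read point: 0, 8, 16, 24, 32 or 40 h.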

The nature of experiment [4]: A CellTox Green Cytotoxicity Assay to monitor cytotoxicity in HepG2 cells - 0 hour (AID 1224882). Further: nearly all actives have a fitted effect of over 35% in size. Put shortly:
as §1

Experiment [5] is described as follows: A CellTox Green Cytotoxicity Assay to monitor cytotoxicity in HepG2 cells - 32 hour (AID 1224883). Further: nearly all actives have a fitted effect of over 50% in size. Put shortly:
as §1

Experiment [6] in a line: qHTS RealTime-Glo MT Cell Viability Assay in HepG2 cells - 16 hour (AID 1224885). Further: nearly all actives have a fitted effect of over 50% in size. Put shortly:
(§4)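 HepG2 suspension premixed with RealTime-Glo reagents is plated at 600 cells per well and left 5 h at 37 C/5% CO2. Compounds in DMSO then go in, and bioluminescence reflecting viable cell number is recorded over 40 h.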

Experiment [7] is described as follows: qHTS RealTime-Glo MT Cell Viability Assay in HEK293 cells - 8 hour (AID 1224887). Further: top concentration of the series differs between compounds; nearly all actives have a fitted effect of over 50% in size. Put shortly: as §2
A short description of experiment [8]: A CellTox Green Cytotoxicity Assay to monitor cytotoxicity in HEK293 cells - 16 hour (AID 1224888). Further: nearly all actives have a fitted effect of over 35% in size. Put shortly: as §3
The nature of experiment [9]: qHTS RealTime-Glo MT Cell Viability Assay in HepG2 cells - 0 hour (AID 1224889). Further: nearly all actives have a fitted effect of over 50% in size. The essentials: as §4
Experiment [10] can be described thus: A CellTox Green Cytotoxicity Assay to monitor cytotoxicity in HepG2 cells - 8 hour (AID 1224890). Further: nearly all actives have a fitted effect of over 45% in size. The essentials: as §1
The nature of experiment [11]: qHTS assay to identify small molecule antagonists of the estrogen receptor alpha (ER-alpha) signaling pathway using the BG1 cell line in the presence of 0.1 nM 17-beta-estradiol - cell viability counter screen (AID 1259241). Further: nearly all actives have a fitted effect of over 40% in size. The essentials: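 Following 5 days in phenol red-free medium with charcoal-stripped serum, VM7Luc4E2 cells received test compounds alongside 0.1 nM 17beta-estradiol (final) at 37C for 22 hr. Live cells were then quantified via protease-substrate fluorescence.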

Experiment [12] in a line: qHTS assay to identify small molecule antagonists of the androgen receptor (AR) signaling pathway using the MDA cell line in the presence of 0.5 nM R1881 - cell viability counter screen (AID 1259242). Further: nearly all actives have a fitted effect of over 45% in size. Put shortly: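 Live-cell protease activity was measured by CellTiter-Fluor fluorescence after 30 min. Before that, MDA-kb2 MMTV-luciferase cells had 16 hr at 37C without CO2, exposed to test compounds and 0.5 nM R1881 final.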

Experiment [13] is described as follows: qHTS assay to identify small molecule phospholipidosis (PLD) inducers (AID 1259344; active means well fitted curve in the direction sought with a large enough effect; an effect the other way counts as inactive or inconclusive). The essentials: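 Image-based: LipidTOX Red pit count/intensity per well and per cell; HepG2, 24 h compound at 37 C, PFA fixation, Hoechst counterstain.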
Experiment [14] is described as follows: qHTS assay to identify small molecule HDAC inhibitors (AID 1259364). Further: top concentration of the series differs between compounds; nearly all actives have a fitted effect of over 45% in size. The essentials:
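Luminescence read after 30 min room-temperature HDAC-Glo incubation measures cellular class I/II HDAC activity. Compounds were applied for 2 hr at 37 C to HCT-116 wild-type cells seeded the day before.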

The nature of experiment [15]: qHTS assay to identify small molecule HDAC inhibitors - cell viability counter screen (AID 1259365). The essentials: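 HCT-116 wild-type, overnight attachment; 2hr drug exposure, 37C; CellTiter-Glo luminescent ATP readout after 30min RT.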
Experiment [16] is described as follows: A CellTox Green Cytotoxicity Assay to monitor cytotoxicity in HEK293 cells - 8 hour (AID 1224884). Further: nearly all actives have a fitted effect of over 35% in size. Put shortly:
as §3

The nature of experiment [17]: qHTS RealTime-Glo MT Cell Viability Assay in HEK293 cells - 24 hour (AID 1224886). The essentials:
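Reads taken at 0, 8, 16, 24, 32 and 40 h from the same wells. HEK293 cells (600/well) carried RealTime-Glo reagents from seeding, with compound added after a 5 h settle at 37 C.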

Experiment [18] deals with Estrogen receptor (Homo sapiens) (UniProt P03372). Kind of experiment: qHTS assay to identify small molecule antagonists of the estrogen receptor alpha (ER-alpha) signaling pathway using the BG1 cell line in the presence of 0.1 nM 17-beta-estradiol (AID 1259244). Further: nearly all actives have a fitted effect of over 50% in size. The essentials: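 Luciferase luminescence (ONE-Glo, 30 min at room temperature) was read after 22 hr at 37C exposure to compounds plus 17beta-estradiol at 0.1 nM final. Cells were VM7Luc4E2 with endogenous ER-alpha and an ERE-driven luciferase, pre-cultured 5 days in hormone-depleted medium.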

For experiment [19], the target named is Androgen receptor (Homo sapiens) (UniProt P10275). Kind of experiment: qHTS assay to identify small molecule antagonists of the androgen receptor (AR) signaling pathway using the MDA cell line in the presence of 0.5 nM R1881 (AID 1259243). Further: nearly all actives have a fitted effect of over 50% in size. Put shortly: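 Luminescent reporter readout (ONE-Glo, 30 min, room temperature) after 16 hr co-treatment of MDA-kb2 cells with test compounds and 0.5 nM R1881 final, at 37C without CO2. The MMTV-driven luciferase responds to both AR and GR.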
Sequence of Androgen receptor (Homo sapiens) (P10275 whole entry, looked up): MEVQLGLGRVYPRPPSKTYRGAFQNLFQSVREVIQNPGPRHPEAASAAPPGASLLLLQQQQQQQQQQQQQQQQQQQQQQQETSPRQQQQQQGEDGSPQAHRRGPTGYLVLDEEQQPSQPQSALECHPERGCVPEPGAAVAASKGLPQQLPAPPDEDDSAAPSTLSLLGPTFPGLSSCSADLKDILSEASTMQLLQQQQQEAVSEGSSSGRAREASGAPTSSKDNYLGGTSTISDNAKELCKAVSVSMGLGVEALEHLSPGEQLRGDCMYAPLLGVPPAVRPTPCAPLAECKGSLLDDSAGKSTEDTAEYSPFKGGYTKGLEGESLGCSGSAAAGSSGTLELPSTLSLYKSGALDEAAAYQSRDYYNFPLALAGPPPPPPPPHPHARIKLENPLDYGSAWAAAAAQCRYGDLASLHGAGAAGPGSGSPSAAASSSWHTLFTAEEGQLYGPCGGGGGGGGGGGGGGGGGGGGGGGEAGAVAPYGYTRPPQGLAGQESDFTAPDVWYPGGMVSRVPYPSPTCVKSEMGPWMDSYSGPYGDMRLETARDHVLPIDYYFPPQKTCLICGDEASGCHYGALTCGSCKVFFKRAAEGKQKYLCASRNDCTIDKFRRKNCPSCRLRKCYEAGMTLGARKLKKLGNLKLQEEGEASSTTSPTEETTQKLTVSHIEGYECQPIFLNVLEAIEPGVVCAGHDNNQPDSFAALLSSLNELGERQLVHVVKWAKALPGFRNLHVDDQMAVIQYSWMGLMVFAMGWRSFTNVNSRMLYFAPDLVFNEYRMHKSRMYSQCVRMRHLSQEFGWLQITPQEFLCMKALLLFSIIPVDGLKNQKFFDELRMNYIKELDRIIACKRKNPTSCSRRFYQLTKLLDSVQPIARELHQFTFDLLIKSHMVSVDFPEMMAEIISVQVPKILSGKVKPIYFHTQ

Sequence of Estrogen receptor (Homo sapiens) (P03372 whole entry, looked up): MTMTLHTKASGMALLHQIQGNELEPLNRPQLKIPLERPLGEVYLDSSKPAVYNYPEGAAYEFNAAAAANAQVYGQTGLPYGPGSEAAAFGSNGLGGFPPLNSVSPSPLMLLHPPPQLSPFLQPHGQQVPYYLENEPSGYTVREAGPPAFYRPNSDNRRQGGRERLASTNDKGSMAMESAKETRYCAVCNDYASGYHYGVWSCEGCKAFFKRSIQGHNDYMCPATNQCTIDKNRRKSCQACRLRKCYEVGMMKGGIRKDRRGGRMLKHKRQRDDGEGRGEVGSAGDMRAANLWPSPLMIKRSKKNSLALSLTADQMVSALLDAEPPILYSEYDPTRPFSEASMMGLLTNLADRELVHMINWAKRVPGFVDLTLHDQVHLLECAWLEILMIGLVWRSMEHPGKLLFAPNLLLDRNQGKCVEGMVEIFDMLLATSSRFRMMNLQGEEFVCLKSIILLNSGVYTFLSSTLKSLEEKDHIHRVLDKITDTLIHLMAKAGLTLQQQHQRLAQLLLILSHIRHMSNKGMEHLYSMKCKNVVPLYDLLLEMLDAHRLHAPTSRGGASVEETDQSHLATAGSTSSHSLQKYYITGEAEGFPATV

On to `N=C(N)N`, for which the Potency result in experiment [1], in experiment [2], in experiment [3], in [4], in [5] and in [8] was “inactive” each time. The Potency entry in experiment [9], in experiment [10], in experiment [13] and in [14] was “inactive” each time. The result in experiment [6], in [7], in experiment [11], in experiment [12] and in experiment [15] was inactive.
Take `CC(C)(C)OC(=O)c1ccccc1C(=O)O`: the Potency entry in experiment [1], in experiment [2], in experiment [3], in [4], in [5] and in [16] was “inactive” each time. The Potency result in [8], in experiment [9], in [10] and in experiment [14] was “inactive” throughout. Also, the outcome in experiment [6], in experiment [17], in experiment [7], in experiment [11], in experiment [12] and in experiment [15] was inactive.
As to `COC(=O)c1ccc(C(=O)O)cc1`, the Potency result in experiment [1], in [2], in [3], in experiment [4], in experiment [5] and in [16] was “inactive” throughout. The Potency entry in experiment [8], in experiment [9], in experiment [10] and in [14] was “inactive” throughout. The compound was classed as inactive in experiment [6], in experiment [7], in [11], in [18] and in experiment [15].
On to `CCN(CC)CC(=O)Oc1ccc(NC(C)=O)cc1`, for which the Potency result in [1], in experiment [2], in [3], in experiment [4], in [5] and in experiment [16] was “inactive” each time. For the same compound, the Potency entry in experiment [8], in experiment [9], in experiment [10], in experiment [19] and in [14] was “inactive” each time. Besides, the outcome in [6], in [11], in experiment [12] and in experiment [15] was inactive.
Turning to `CCC(=O)OCCOc1ccccc1`, the Potency result in experiment [1], in experiment [2], in experiment [3], in experiment [4], in experiment [5] and in experiment [16] was “inactive” in each case. In addition, the Potency entry in experiment [8], in experiment [9], in experiment [10] and in experiment [14] was “inactive” each time. In addition, the call in [6], in experiment [17], in [7], in experiment [11] and in experiment [18] was inactive.
As to `CC/C=C\CCOC(=O)c1ccccc1`, the Potency entry in [2], in experiment [4], in experiment [16], in experiment [8], in experiment [9] and in experiment [10] was “inactive” throughout. In experiment [19], the Potency entry was “inactive”. The compound was called inactive in [6], in experiment [17], in experiment [11], in experiment [12] and in experiment [15].
With `Cc1ccc(O)c([N+](=O)[O-])c1`, the Potency entry in experiment [1], in experiment [2], in [3], in experiment [4], in experiment [5] and in [16] was “inactive” each time. In addition, the Potency entry in [8], in experiment [9], in experiment [10] and in [14] was “inactive” in each case. Further, the compound was called inactive in [6], in [7], in [11], in experiment [18] and in experiment [15].
For `CCCCCCCCOCCC#N`, the Potency in experiment [1] was 15.5 µM (active). Besides, the Potency entry in experiment [2], in [3], in experiment [4], in [16], in experiment [8] and in experiment [9] was “inactive” in each case. Further, the Potency result in experiment [10] was “inactive”. The result in experiment [6], in [17], in experiment [7], in [11], in [12] and in experiment [15] was inactive.
On to `CCCCCCCC(=O)N(C)C`, for which the Potency entry in experiment [2], in experiment [3], in experiment [4], in experiment [16], in experiment [8] and in experiment [9] was “inactive” each time. In experiment [14], the Potency result was “inactive”. Further, the call in experiment [6], in [7], in [11] and in experiment [18] was inactive.
With `CC/C=C/CCCCCCCCCCOC(C)=O`, the Potency result in [1], in [2], in experiment [3], in [4], in experiment [5] and in [16] was “inactive” in each case. The Potency entry in experiment [8], in experiment [9], in experiment [10] and in experiment [14] was “inactive” each time. Also, the compound was called inactive in experiment [6], in [17], in experiment [7], in [11], in experiment [12] and in experiment [18]. Moreover, in experiment [15], the call was inactive.
As to `CCCCN1C(=O)c2ccccc2C1=O`, the Potency result in experiment [2], in [3], in experiment [4], in [16], in experiment [8] and in experiment [9] was “inactive” throughout. Besides, the Potency result in [10] and in experiment [14] was “inactive” in each case. The compound was called inactive in experiment [6], in [17], in [7], in experiment [11], in [18] and in [15].
In the case of `O=C(O)/C=C(\CC(=O)O)C(=O)O`, the Potency entry in experiment [1], in [2], in [3], in experiment [4], in experiment [5] and in experiment [16] was “inactive” in each case. The Potency entry in experiment [8], in experiment [9], in experiment [10], in [13] and in experiment [14] was “inactive” throughout. Besides, the compound was classed as inactive in [6], in experiment [7], in experiment [11], in experiment [12], in [18] and in experiment [15].
